# Bioassay records from PubChem.
# TR SRC2 fluor cs: Texas Red fluorescence interference in TRb-SRC2 counter-screen | TRb/SRC2 Texas Red total fluorescence interference | Potency, µM (series often up to 106 µM) | actives 0.29% (n = 280,000) | AID 1479; active means well fitted curve in either direction with a large enough effect; inconclusive means small, poorly fitted or top-dose-only effect
#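 Human TRβ ligand-binding domain (0.6 uM) and Texas Red SRC2 peptide (20 nM) in Tris buffer with 1 uM T3 and 5% DMSO were incubated with pinned compound for 5 hr at ambient temperature. Total fluorescence was computed as S + 2P (555/632 nm).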
# RGS12 GoLoco inh: blocks human Gai1 binding to RGS12 GoLoco peptide, red readout; Potency, µM (series often up to 61.6 µM), hits mostly inhibitors; actives 0.44% (n = 230,000); Gai1:RGS12 GoLoco peptide FP, rhodamine, 10 min; AID 880; active means well fitted inhibition curve with a large enough effect, not every such curve was filed as active; inactive means no such curve, though single readings can be large or run the other way; further: nearly all actives have a fitted effect of over 30% in size
# Tau fluor cs: counter-screen for tau fibril formation inhibitors. Potency, µM (top dose mostly 57.7 µM). actives 0.93% (n = 280,000). tau K18 P301L Alexa594 fluorescence, heparin fibrillization; further: nearly all actives have a fitted effect of over 55% in size
#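 Human tau K18 P301L (15 uM unlabeled, 0.24 uM Alexa 594-labeled) in 100 mM sodium acetate pH 7 with 20 uM heparin, 6 hr at 37 C. ThT 30 uM added, 1 hr ambient; Alexa 594 FP and total fluorescence read at 555/632 nm.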
# Tau FP inhib: inhibitors of human tau fibril formation | K18 P301L tau heparin fibrillization, Alexa594 FP, 6 h | Potency, µM (top dose mostly 57.7 µM), actives largely listed as inhibitors | P10636 | actives 0.39% (n = 280,000); further: nearly all actives have a fitted effect of over 55% in size
#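 Recombinant K18 P301L […], labeled with Alexa 594 at 0.24 uM over 15 uM unlabeled; heparin inducer 20 uM final; 37 C, 6 hr; FP endpoint.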
# Tau ThT inhib: tau fibrillization inhibition (ThT binding) | P10636 | recombinant tau K18 P301L (four-repeat tau fragment), heparin-induced fibrillization, ThT fluorescence | Potency, µM (doses to about 57.4 µM), most hits filed as inhibitors | actives 2.1% (n = 270,000) | AID 1460; further: nearly all actives have a fitted effect of over 55% in size
#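 In this qHTS, human K18 P301L tau is incubated with compound and heparin for 6 hr at 37 C, and Thioflavin T fluorescence then reports fibril load.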
# TRb-SRC2 inh: disrupts binding of human TR beta to SRC2 | P10828 | TRbeta-SRC2 peptide binding, fluorescence polarization; receptor liganded with 1 µM T3 | Potency, µM (top dose mostly 106 µM), hits mostly inhibitors | actives 0.065% (n = 280,000) | AID 1469; further: nearly all actives have a fitted effect of over 50% in size
# Target sequence (P10828 whole entry, looked up): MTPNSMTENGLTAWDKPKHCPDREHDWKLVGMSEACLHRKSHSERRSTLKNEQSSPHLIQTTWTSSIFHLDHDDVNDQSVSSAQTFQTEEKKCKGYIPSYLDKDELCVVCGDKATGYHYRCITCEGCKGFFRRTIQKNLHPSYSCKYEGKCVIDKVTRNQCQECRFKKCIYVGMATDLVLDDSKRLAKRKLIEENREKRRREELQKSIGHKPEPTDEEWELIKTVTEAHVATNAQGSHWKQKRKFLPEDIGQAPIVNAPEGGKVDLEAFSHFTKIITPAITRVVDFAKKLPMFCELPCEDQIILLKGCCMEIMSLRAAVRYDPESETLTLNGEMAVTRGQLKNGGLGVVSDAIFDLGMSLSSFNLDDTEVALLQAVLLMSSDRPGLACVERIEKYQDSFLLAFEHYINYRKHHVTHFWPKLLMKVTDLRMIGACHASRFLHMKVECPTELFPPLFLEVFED
#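 TRb LBD 0.6 uM + Texas Red SRC2 peptide 20 nM, 1 uM T3, Tris buffer w/ 5% DMSO; compound pinned, 5 h RT; FP read ex 555/em 632; normalized to unbound and bound controls.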
# Numbers stand for hits; 0 = inactive; ? = inconclusive; - = no result shown; [ ] = another dose, or the depositor's remark. An excerpt weighted towards active compounds, which were near 3.1% of everything screened. Unless noted, the call rests on the fitted dose curve; in most records, active means well fitted curve in the direction sought with a large enough effect; inconclusive means small, poorly fitted or top-dose-only effect, or another doubt; inactive means no such curve, though single readings can be large; an effect the other way counts as inactive or inconclusive.
SMILES,TR SRC2 fluor cs,RGS12 GoLoco inh,Tau fluor cs,Tau FP inhib,Tau ThT inhib,TRb-SRC2 inh
COc1ccc(-c2cc(C)nc3c(-c4ccc(OC)c(OC)c4)c(C)nn23)cc1,0,-,14.1µM[quencher],?,10µM,0
CCOC(=O)C1=C(c2ccccc2)N=c2s/c(=C\c3cccc(O)c3)c(=O)n2C1c1cccs1 (centres undefined),0,0,?,13µM,?,0
COc1ccc(-c2cc(C(F)(F)F)n3nc(C(=O)Nc4cccc(Cl)c4Cl)cc3n2)cc1OC,0.035µM[quencher],-,0,0,0,0
Cc1ccc(NS(=O)(=O)c2ccc(OCC(=O)Nc3cccc([N+](=O)[O-])c3)c(C)c2)cc1,0,0,14µM[quencher],0,0,0
CC(C)C(=O)Nc1ccc2c(c1)nc(CCN1CCN(c3ccccc3)CC1)n2C,0,0,0,0,0,0
COc1ccc(-c2noc(-c3ccc(N4CCOCC4)c([N+](=O)[O-])c3)n2)cc1,0,-,0,0,0,0
CC(CC(=O)c1cccs1)CC(=O)c1cccs1,0,0,0,0,0,0
CC1=CC(=Nc2c(C)n(C)n(-c3ccccc3)c2=O)C=C(C)C1=O,0,0,?,?,11µM,0
COc1ccccc1OCCn1cc(/C=N/NC(=O)c2ccncc2)c2ccccc21,0,0,12.6µM[quencher],?,?,0
Cc1sc2c3ccsc3ccc2[n+]1C,0,0,0,20µM,25µM,0
CCc1ccc(C(=O)/C=C/c2ccc([N+](=O)[O-])o2)cc1,0,0,?,?,8.91µM,0
Cc1ccccc1C1C2=C(Nc3[nH]n(-c4ccccc4)c(=O)c31)c1ccccc1C2=O (centres undefined),0,0,?,0,14µM,0
CC(=O)c1c(N=CN(C)C)nc(C)nc1-c1ccccc1,0,0,0,0,0,0
O=C(C1=C(O)C(=O)N(c2nccs2)C1c1ccccc1)c1cc2ccccc2o1 (centres undefined),0,20µM,0,0,?,0
S=C(c1ccc(-c2ccc(Br)cc2)o1)N1CCOCC1,0,0,0,0,-,0
N=C1[C@@H](O)[C@]2(I)c3ccccc3N3C(=N)[C@H](O)[C@@H]4c5ccccc5N1[C@@H]4[C@@H]32,-,2.24µM,-,-,-,-
N#Cc1c(N2CCCCC2)nc(N)c2c(N)nc3c(c12)CC(c1ccccc1)O3 (centres undefined),0,0,11µM[quencher],0,?,0
Cc1cc(=O)n2[nH]c(-c3ccsc3-n3c(C)ccc3C)cc2n1,0,0,?,?,-,0
CCOC(=O)c1cc2c(=O)n3ccccc3nc2n(C)c1=NC(=O)c1cc2ccccc2o1,0,-,0,0,0,0
COc1ccc(Cl)cc1C(=O)Nc1ccc(CN2CCCCC2)cc1,0,0,0,0,0,0
CCCSC1=N/C(=C\C=C\c2ccco2)C(=O)S1,?,0,?,?,14µM,0
COc1ccc(CCNC(=O)COc2ccc(S(=O)(=O)NC(C)C)cc2Cl)cc1OC,0,0,0,0,0,0
CCOCC(=O)Nc1cccc(-c2nc3cccnc3s2)c1C,0,0,0,0,0,0
COc1ccc(NC2=C(c3ccc(OC)cc3)C(=O)c3ccccc32)cc1,0,0,?,?,?,0
Cn1c(=O)c2nc3ccc(NC(=O)C(F)(F)F)cc3nc2n(C)c1=O,0,-,0,0,0,0
SMILES,TR SRC2 fluor cs,RGS12 GoLoco inh,Tau fluor cs,Tau FP inhib,Tau ThT inhib,TRb-SRC2 inh
CC(=O)Nc1nc2c(C)c(Cl)ccc2s1,0,0,?,0,-,0
CCN1C(=O)/C(=C2\C=Cc3cc(C)ccc3N2CC)OC1=S,0,0,0,0,?,0
CCOCCCNC(=O)/C(C#N)=C/c1ccc([N+](=O)[O-])o1,0,0,0,?,14µM,0
O=c1c(N2CCN(c3cccc(Cl)c3)CC2)csc2ccccc12,0,-,0,0,10µM,0
Cc1ccccc1OCC(=O)Nc1nnc(S(=O)(=O)N2CCCCCC2)s1,0,-,0,0,3.2µM,0
COc1ccc(C(=O)Nc2ccc(N3CCN(C(=O)c4ccccc4)CC3)cc2)cc1[N+](=O)[O-],0,0,?,0,15.8µM,0
